Holding throughout (format): functional
Assay [1] relates to Plasmodium falciparum. Kind of assay: GSK_TCMDC: Inhibition of Plasmodium falciparum 3D7 in whole red blood cells, using parasite LDH activity as an index of growth. Test compounds present at 2uM.
Assay [2] relates to Plasmodium falciparum. Kind of assay: GSK_TCMDC: Inhibition of Plasmodium falciparum Dd2 in whole red blood cells, using parasite LDH activity as an index of growth. Test compounds present at 2uM.
Assay [3] concerns HepG2. Kind of assay: GSK_TCMDC: Percent inhibition of human HepG2 cell line. Test compounds present at 10uM.

Take `CC(C)c1ccc(NC(=O)c2ccc(C(=O)NC3CCN(CC4CCCCC4)CC3)cc2)cc1.O=C(O)C(F)(F)F`: the results for the Inhibition in assay [1], in assay [2] and in assay [3] were 98%, 5% and 34%, respectively.
In the same order, the values of `Cc1ccc(NC(=O)Nc2cccc(Cl)c2)cc1-c1ccc(C(=O)Nc2ccncc2)cc1` are 97%, 49% and 67%.
Turning to `COc1cccc(CC(=O)N2CCC(n3c(C)nc4ccc(C)cc43)CC2)c1`, the Inhibition in assay [1] turned out to be 100%; in assay [2], 99%; in assay [3], 1%.
In the case of `O=C(O)C(F)(F)F.c1cc(CN2CCc3ccccc3CC2)cc(-c2c[nH]c3nc(NC4CCCC4)ncc23)c1`, the values for the Inhibition in assay [1], in assay [2] and in assay [3] were 99%, 49% and 31%, respectively.
Regarding `COc1ccc2nccc(N3CCCN(CCNCc4ccc5c(n4)NC(=O)CS5)CC3)c2n1.Cl`, the Inhibition in assay [1] came to 100%; in assay [2] it was 10%; in assay [3], 8%.
In the same order, the values of `Cc1ccccc1C1CCN(C2CCC(NC(=O)/C=C/c3c[nH]c4ccccc34)CC2)CC1` (stereo unspecified) are 100%, 51% and 30%.
On to `CC(=O)Nc1ccc(C(=O)Nc2ccc(-c3cccc(-c4nc5cccc(C)c5[nH]4)c3)cc2)cn1`, for which the Inhibition in assay [1] was 99%; in assay [2] it was 74%; in assay [3], 36%.
In the same order, the values of `CC1(C)[C@H]2CC[C@@H](CNc3nc(NCC(=O)Nc4ccc5ccccc5c4)nc(N4CCC(N5CCCC5)CC4)n3)[C@@H]1C2` are 93%, 20% and 6%.
Consider `Cl.c1ccc2nc(NCCCCCCCCNc3ccc4ccccc4n3)ccc2c1`, for which the Inhibition in assay [1] was 100%; in assay [2], 37%; in assay [3] it was 52%.
On the same counts, the results for `CN1CCN(c2ccnc3ccc(NC(=O)Nc4cccc5c(Br)cccc45)cc23)CC1.Cl` are 100%, 96% and 7%.
For the molecule `O=C(NCCCN1CCN(c2cccc(Cl)c2)CC1)c1ccc(-c2nc3cc(Cl)c(Cl)cc3[nH]2)c(F)c1`, the Inhibition in assay [1] was 100%; in assay [2] it was 72%; in assay [3], 3%.
In the same order, the values of `CN1CCCC(CN2CCN(Cc3ccc(-c4cccc(-c5nc6ccccc6[nH]5)c4)cc3)CC2)C1.O=C(O)C(F)(F)F` (stereo unspecified) are 100%, 100% and 57%.
In the same order, the values of `CCCCC([C@@H](Cc1ccc2ccccc2c1)C(=O)N[C@H](C(=O)NC)C(C)(C)C)N(O)C=O` (stereo partly specified) are 100%, 97% and 0%.
On the same counts, the results for `COc1ccc2c(c1C1CCN(CCCCNC(=O)c3ccc(-c4ccc(Cl)cn4)cc3)CC1)CCCC2` are 90%, 49% and 29%.
For `Cc1[nH]c(C)c(-c2ccc(C#Cc3ccc(F)cc3F)cc2)c(=O)c1Br`, the Inhibition in assay [1] was 97%; in assay [2], 98%; in assay [3] it was 11%.
In the same order, the values of `N#Cc1ccnc(-c2ccc(CNC3CCN(CC4Cn5c(=O)ccc6ccc(F)c4c65)CC3)cc2)c1.O=C(O)C(F)(F)F` (stereo unspecified) are 88%, 41% and 24%.
On to `COc1ccc(C2C(C(=O)Nc3ccccc3)=C(C)Nc3c(C(=O)Nc4ccccc4)cnn32)cc1` (stereo unspecified), for which the Inhibition in assay [1] is given as 85%; in assay [2], 66%; in assay [3] it was 13%.
On the same counts, the results for `O=C(Nc1cccc(-c2ccc(CN3CCCC3)cc2)c1)c1cccc(Cl)c1.O=C(O)C(F)(F)F` are 100%, 61% and 32%.
On the same counts, the results for `Cc1c(S(=O)(=O)Nc2ccc3nccc(N4CC(C)NC(C)C4)c3c2)sc2ccc(Cl)cc12.Cl` (stereo unspecified) are 92%, 0% and 0%.
Consider `Cc1ccc2[nH]c3c(NCCCN4CCOCC4)ncnc3c2c1`, for which the Inhibition in assay [1] was determined as 100%; in assay [2] it was 9%; in assay [3], 0%.
Consider `Cc1cccc2nc(-c3ccc(-c4ccc(NC(=O)Nc5ccc(Cl)c(Cl)c5)cc4)s3)[nH]c12`, for which the Inhibition in assay [1], in assay [2] and in assay [3] was 100% throughout.
Take `Clc1ccc(Nc2nc(NCc3ccccc3)nc(N/N=C/c3ccccn3)n2)cc1`: the results for the Inhibition in assay [1], in assay [2] and in assay [3] were 99%, 91% and 41%, respectively.
In the case of `Cc1cccc2nc(-c3ccc(-c4cccc(NC(=O)C(C)CN5CCN(C)CC5)c4)cc3)[nH]c12` (stereo unspecified), the Inhibition in assay [1] is recorded as 98%; in assay [2] it was 51%; in assay [3], 5%.
Regarding `C=CCNc1cc(-c2ccccn2)nc(-c2ccccn2)n1`, the values for the Inhibition in assay [1], in assay [2] and in assay [3] were 94%, 79% and 78%, respectively.
In the same order, the values of `Cc1cccc2nc(-c3ccc(-c4ccc(CN5CCN(CCN6CCOCC6)CC5)cc4)cc3)[nH]c12.O=C(O)C(F)(F)F` are 98%, 74% and 49%.
On the same counts, the results for `COc1cccc(CNC[C@@H](O)[C@H](Cc2ccccc2)NC(=O)c2cc(C3CCCC3)cc(N3CCCCS3(=O)=O)c2)c1.Cl` are 96%, 83% and 7%.
For the molecule `Cc1ccnc2nc(C(=O)Nc3cc(Cl)ccc3N3CCOCC3)nn12`, the Inhibition worked out at 84% in assay [1], 63% in assay [2] and 0% in assay [3].
On the same counts, the results for `CC1(C)N=C(N)N=C(N)N1c1cccc(Cl)c1.Cl` are 96%, 96% and 69%.
In the same order, the values of `Fc1ccccc1COc1ccc(Nc2ncnc3ccc(I)cc23)cc1Cl` are 90%, 37% and 17%.
On the same counts, the results for `CCC(C)CNC(=O)CN1CN(c2ccccc2)C2(CCN(C(=O)c3ccc(Br)cc3)CC2)C1=O` (stereo unspecified) are 88%, 88% and 10%.
With `Nc1nc(N)c2c(ccc3c2ccn3CCCCO)n1`, the Inhibition in assay [1] was determined as 93%; in assay [2], 49%; in assay [3] it was 61%.
On to `CCNC(=O)Nc1ccc(N(C)c2ccnc(NC3CC3)n2)cc1`, for which the Inhibition in assay [1] came out at 100%; in assay [2], 80%; in assay [3], 21%.
As for `CCC(COCc1ccc(Cl)cc1)N(C)CCN(C)C(CC)COCc1ccc(Cl)cc1.Cl` (stereo unspecified), the values for the Inhibition in assay [1], in assay [2] and in assay [3] were 95%, 78% and 89%, respectively.
`CCOc1cc(C=Cc2nc(O)c3ccccc3n2)cc(Cl)c1O`: the Inhibition is on record as 83% in assay [1], 90% in assay [2] and 25% in assay [3].
In the same order, the values of `c1cc(Cc2ccc(Nc3c4ccccc4nc4ccccc34)cc2)cc(Nc2c3ccccc3nc3ccccc23)c1` are 100%, 100% and 91%.
Regarding `CCc1cn(CCCOC)c2ccc(C(=O)N[C@@H](Cc3ccccc3)[C@H](O)CNCc3cccc(C(F)(F)F)c3)cc12`, the Inhibition in assay [1] is recorded as 93%; in assay [2], 78%; in assay [3] it was 8%.
In the same order, the values of `Cc1cnc(C(=O)Nc2cccc(-c3ccc(-c4nc5cc(F)ccc5[nH]4)cc3)c2)cn1` are 100%, 13% and 19%.
On the same counts, the results for `CNCCNCc1ccc(-c2cccc(-c3nc4cc(C(F)(F)F)ccc4[nH]3)c2)cc1.O=C(O)C(F)(F)F` are 98%, 77% and 27%.
In the same order, the values of `Cc1cccc2nc(-c3cccc(-c4ccc(NC(=O)c5cccc(C(N)=O)c5)cc4)c3)[nH]c12` are 100%, 61% and 25%.
In the case of `CC1CCN(C(=O)[C@H](Cc2c[nH]c3ccccc23)NS(=O)(=O)c2ccc(Cl)cc2)CC1`, the Inhibition in assay [1] stood at 100%; in assay [2] it was 99%; in assay [3], 0%.
For the molecule `COc1ccc2c(NN=Cc3cccnc3)ccnc2c1`, the values for the Inhibition in assay [1], in assay [2] and in assay [3] were 97%, 26% and 3%, respectively.
With `Cc1ccc(C)c(Cn2c(N3CCC(C(=O)NCc4cccs4)CC3)nc3ccccc32)c1`, the Inhibition is listed as 89% in assay [1], 73% in assay [2] and 0% in assay [3].
On the same counts, the results for `Cl.NC(=O)c1cccc(Nc2nccc(Nc3ccc(Oc4cccc5ccccc45)cc3)n2)c1` are 94%, 22% and 0%.
In the same order, the values of `CCCOc1ccc(C=C(CC(=O)O)c2nc3ccccc3s2)cc1OCC` are 89%, 84% and 7%.
On the same counts, the results for `NCC1CCCN1Cc1ccc(-c2ccc(-c3nc4cc(C(F)(F)F)ccc4[nH]3)s2)cc1.O=C(O)C(F)(F)F` (stereo unspecified) are 100%, 97% and 31%.
As to `CS(=O)(=O)Cc1ccc(Nc2nccc(-c3c(-c4cccc(NC(=O)C5CCCCC5)c4)nn4ncccc34)n2)cc1`, the Inhibition in assay [1] is recorded as 98%; in assay [2] it was 99%; in assay [3], 31%.
In the same order, the values of `Cl.NC(=O)N1CCN(Cc2ccc(Br)cc2)CC1` are 96%, 0% and 83%.
In the same order, the values of `CCCCCCOc1ccc(C(=O)N(Cc2ccccc2)c2c(-c3ccccc3)nc3cc(C)ccn23)cc1` are 95%, 96% and 0%.
Regarding `COc1cc2cc(Cc3cnc(N)nc3N)ccc2c(OC)c1OC.Cl`, the Inhibition is given as 97% in assay [1], 2% in assay [2] and 1% in assay [3].
In the same order, the values of `CCc1cn2c3c(cc(C(=O)N[C@@H](Cc4ccccc4)[C@H](O)CNC4CCCCC4)cc13)N(C)S(=O)(=O)C2.O=CO` are 99%, 99% and 20%.
As to `Cc1ccc2c(O)c([N+](=O)[O-])c(O)nc2c1`, the figures for the Inhibition in assay [1], in assay [2] and in assay [3] were 98%, 0% and 3%, respectively.
For `CCN(CCCN1CCCCC1)c1cc(C)nc(Nc2ccc(Br)cc2F)n1.O=C(O)C(F)(F)F`, the values for the Inhibition in assay [1], in assay [2] and in assay [3] were 95%, 24% and 32%, respectively.
For the molecule `COc1cc(NCCCNCc2cn(Cc3cc(Br)cc(Br)c3)c3ccccc23)nc2ccccc12`, the Inhibition was found to be 100% in assay [1], 85% in assay [2] and 99% in assay [3].
On the same counts, the results for `Br.C=CCc1cc(C)ccc1OCCCON1C(N)=NC(N)=NC1(C)C` are 96%, 96% and 64%.
On the same counts, the results for `CCCN1CCCN(Cc2cccc(NC(=O)c3ccc(-c4ccccc4)cc3)c2)CC1.O=C(O)C(F)(F)F` are 92%, 15% and 34%.
In the same order, the values of `COc1ccccc1CCC(C)(C)NC(=O)CC(CCc1ccccc1)Nc1ccc(C#N)c2ccccc12` (stereo unspecified) are 94%, 65% and 6%.
With `COc1ccc(C2CC(=O)C3=C(C2)NC(C)=C(C(=O)OC(C)C)C3c2ccc(O)cc2)cc1OC` (stereo unspecified), the figures for the Inhibition in assay [1], in assay [2] and in assay [3] were 99%, 98% and 0%, respectively.
On the same counts, the results for `O=C(/C=C/c1ccc(Cl)c(Cl)c1)NCCCCCCN1CCCN(C(=O)Nc2ccc(Cl)c(Cl)c2)CC1` are 100%, 8% and 25%.
On the same counts, the results for `COc1cccc(OC)c1OCCCOc1c(C)nc(N)nc1N.Cl` are 97%, 0% and 31%.
On to `Cc1cc(C)c(NC(=O)NC2CCN(CCCCCNC(=O)/C=C/c3ccc(Cl)c(Cl)c3)CC2)c(C)c1`, for which the figures for the Inhibition in assay [1], in assay [2] and in assay [3] were 100%, 17% and 30%, respectively.
For the molecule `Cc1ccc2nc(-c3ccc(/C=C/C(=O)NC4CCN(Cc5ccccc5)CC4)cc3)[nH]c2c1C`, the Inhibition in assay [1] is 100%; in assay [2], 92%; in assay [3] it was 22%.
Take `SC(=Nc1ccc(Cl)c(Cl)c1)NN=Cc1ccccn1`: the results for the Inhibition in assay [1], in assay [2] and in assay [3] were 98%, 85% and 40%, respectively.

The record behind these values is ChEMBL document CHEMBL1157539, “Thousands of chemical starting points for antimalarial lead identification” (Nature, 2010).
